Results filed as inconclusive are left out. Calls of active or inactive are those of the source. Calls follow the shape of the dose curve; as a rule, active = well fitted inhibition curve with a large enough effect; inconclusive = small, poorly fitted or top-dose-only effect; inactive = no such curve, though single readings can be large or run the other way.
% is scaled to controls: 0 for no effect and ±100 for the full control effect; potency is read from the fitted curve at half-maximal effect.

The first test is described as follows: qHTS assay to identify inhibitors of the type 1 interferon - major histocompatibility complex class I in skeletal muscle: Counter screen cell viability and HiBit confirmation (AID 1347412). Also: nearly all actives have a fitted effect of over 60% in size. The following applies: iHSKM muscle cells + IFN-b, HiBiT or CellTiter-Glo, 24 h; HiBiT; at 45.9 µM (top of the series). The method in brief:
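Myoblasts (C25cl48, HLA-B HiBiT) seeded in medium without dexamethasone, IFN-b 4 ng/ml added except unstimulated columns; 1 hr later compounds pinned (12-pt 1:3, top 46 uM final). Incubated 24 hrs, lysed 10 min, luminescence measured.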
Consider `C[C@@H](NC(=O)c1ncnc(N)c1Cl)c1ncc(C(=O)Nc2cc(C(F)(F)F)c(Cl)cn2)s1`, for which the activity change, negative = inhibition is -24.2% (inactive).

Regarding `CNC(=O)c1ccc2c(C(=Nc3cccc(CN(C)C)c3)c3ccccc3)c(O)[nH]c2c1`, the activity change, negative = inhibition was -0.844% (inactive).

Regarding `OC(c1cc(C(F)(F)F)nc2c(C(F)(F)F)cccc12)C1CCCCN1` (centres undefined), the activity change, negative = inhibition is -11.4% (inactive).

For `CNC(=O)c1cc(Oc2ccc(NC(=O)Nc3ccc(Cl)c(C(F)(F)F)c3)c(F)c2)ccn1`, the activity change, negative = inhibition is -24.1% (inactive).

The test is the same for the next values; noted with them: iHSKM muscle cells + IFN-b, HiBiT or CellTiter-Glo, 24 h; Viability.
Take `CN(C)CCN(C)C(=O)c1ccc(NC(=O)Nc2ccc(-c3nc(N4CCOCC4)c4ccn(CC(F)(F)F)c4n3)cc2)cc1`: the Potency is 1.11 µM (active).

Take `COc1cc2nccc(Oc3ccc(NC(=O)Nc4ccc(F)cc4F)c(F)c3)c2cc1OC`: the Potency was 7.87 µM (active).

For the molecule `CC1(COc2ccc3c(c2)ncn3-c2ccc3cccc(N4CCC(N)CC4)c3n2)COC1`, the Potency is 27.9 µM (active).

With `COc1ccc(-c2ccc3ncc4c(c3c2)n(-c2ccc(N3CCNCC3)c(C(F)(F)F)c2)c(=O)n4C)cn1`, the Potency was 4.43 µM (active).

Still in this test, the particulars now being: iHSKM muscle cells + IFN-b, HiBiT or CellTiter-Glo, 24 h; Viability; at 45.9 µM (top of the series).
Turning to `NS(=O)(=O)c1ccc(Nc2nc(OCC3CCCCC3)c3[nH]cnc3n2)cc1`, the activity change, negative = inhibition was -13.9% (inactive).

For the molecule `COc1ccc2nc3cc(Cl)ccc3c(Nc3cc(CN4CCCC4)c(O)c(CN4CCCC4)c3)c2n1`, the activity change, negative = inhibition was -8.41% (inactive).

Regarding `CCc1cc(-c2n[nH]c(C)c2-c2ccc3c(c2)OCCO3)c(O)cc1O`, the activity change, negative = inhibition was -3.79% (inactive).

With `Cc1ccccc1-n1c(Cn2nc(-c3cccc(O)c3)c3c(N)ncnc32)nc2cccc(C)c2c1=O`, the activity change, negative = inhibition was 7.45% (inactive).

For the molecule `C[C@@H](NC(=O)c1ncnc(N)c1Cl)c1ncc(C(=O)Nc2cc(C(F)(F)F)c(Cl)cn2)s1`, the activity change, negative = inhibition was -2.15% (inactive).

Turning to `Fc1ccc(CNc2ncnc3ccc(F)cc23)cc1`, the activity change, negative = inhibition is 2.98% (inactive).

Turning to `CC[C@H](CC#N)OC(=O)N[C@@H](C)c1cccc(NC(=O)Nc2ccc(-c3cnco3)c(OC)c2)c1`, the activity change, negative = inhibition was -7.06% (inactive).

Turning to `O=C1CN2Cc3c(ccc(Cl)c3Cl)N=C2N1`, the activity change, negative = inhibition was -3.92% (inactive).

Regarding `CC(C)(O)CC(=O)NCCn1ccc2ncnc(Nc3ccc(Oc4cccc(C(F)(F)F)c4)c(Cl)c3)c21`, the activity change, negative = inhibition is -19.7% (inactive).

`COc1ccc(-c2cc3nccn3c(Nc3ncccc3C(N)=O)n2)cc1OC`: the activity change, negative = inhibition was -22.4% (inactive).

On to `NC1(C(=O)N[C@@H](CCO)c2ccc(Cl)cc2)CCN(c2ncnc3[nH]ccc23)CC1`, for which the activity change, negative = inhibition was -19.1% (inactive).

Regarding `CNC(=O)c1cc(COc2nnc(Nc3ccc(Cl)cc3)c3ccoc23)ccn1`, the activity change, negative = inhibition is -24.9% (inactive).

Take `CC(C)(C)c1nc(-c2cccc(NS(=O)(=O)c3c(F)cccc3F)c2F)c(-c2ccnc(N)n2)s1`: the activity change, negative = inhibition was 12.8% (inactive).

With `CNC(=O)c1ccc2c(C(=Nc3cccc(CN(C)C)c3)c3ccccc3)c(O)[nH]c2c1`, the activity change, negative = inhibition is -1.9% (inactive).

For `OC(c1cc(C(F)(F)F)nc2c(C(F)(F)F)cccc12)C1CCCCN1` (centres undefined), the activity change, negative = inhibition was -12.8% (inactive).

Take `CNC(=O)c1cc(Oc2ccc(NC(=O)Nc3ccc(Cl)c(C(F)(F)F)c3)c(F)c2)ccn1`: the activity change, negative = inhibition was 2.73% (inactive).
